Experimental data published in PubChem BioAssay (EPA / NIEHS).
Inconclusive results are not listed. Active and inactive are the calls of the source. How the source made its calls: active means hit-call score of the fitted dose curve at least 0.9, where 1 is the maximum; inconclusive means response in the unintended direction; inactive means score below 0.9.

Legend:
[1] = molecular target: Cellular tumor antigen p53 (Homo sapiens) (UniProt P04637); assay: TOX21_p53_BLA_p2_ratio: Tox21 HCT-116 p53 Agonism Beta-lactamase Assay, Ratio, Phase 2 (AID 2283592)
Outline: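 In this cell-based reporter format, HCT116 cells were dosed with chemicals delivered from DMSO by 217-fold dilution and incubated 16 h at 37C. Emission at 460 and 530 nm after 2 h CCF4-AM loading provided the ratio, fitted upward versus DMSO.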

[2] = molecular target: Cellular tumor antigen p53 (Homo sapiens) (UniProt P04637); assay: TOX21_p53_BLA_p3_ratio: Tox21 HCT-116 p53 Agonism Beta-lactamase Assay, Ratio, Phase 3 (AID 2283596)
Outline: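 HCT116 p53-bla cells (4000/well) given compound in DMSO (217-fold dilution) after 5 h, incubated 16 h at 37C. CCF4-AM substrate 2 h at room temperature; 460/530 nm emission ratio, gain fitted against DMSO.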

[3] = TOX21_p53_BLA_p4_viability: Viability Assessment in the Tox21 HCT-116 p53 Agonism Beta-lactamase Assay, Phase 4 (AID 2283597);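 further: hits lower the luminescence signal meaning cytotoxicity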
Outline: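 We seeded HCT116 p53 reporter cells at 4000/well and waited 5 h. We then added compounds in DMSO at a 217-fold dilution and incubated for 16 h. Viability was read as CellTiter-Glo luminescence after 30 min at RT.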

[4] = molecular target: Cellular tumor antigen p53 (Homo sapiens) (UniProt P04637); assay: TOX21_p53_BLA_p5_ratio: Tox21 HCT-116 p53 Agonism Beta-lactamase Assay, Ratio, Phase 5 (AID 2283599)
Outline: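 HCT-116 cells carrying a p53-inducible beta-lactamase reporter were seeded at 4000 cells/well and dosed after 5 h with compound in DMSO (217-fold dilution). After 16 h at 37C, CCF4-AM substrate was added for 2 h, and the 460/530 nm emission ratio was scored as gain-of-signal versus DMSO.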

[5] = TOX21_p53_BLA_p3_viability: Viability Assessment in the Tox21 HCT-116 p53 Agonism Beta-lactamase Assay, Phase 3 (AID 2283593);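 further: cells exposed to compound for 16 h before reading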
Outline: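 HCT-116 cells (4000/well) rested 5 h at 37C, then got DMSO compounds by pin tool (217-fold dilution) for 16 h at 37C, 5% CO2. After the bla read, CellTiter-Glo was added and luminescence read at 30 min, room temperature.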

[6] = TOX21_p53_BLA_p5_viability: Viability Assessment in the Tox21 HCT-116 p53 Agonism Beta-lactamase Assay, Phase 5 (AID 2283600)
Outline: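 Compounds, pinned from DMSO at 217-fold dilution, were left on the cells for 16 h. The viability endpoint was ATP content measured by CellTiter-Glo luminescence, where falling signal reflects cytotoxicity.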

[7] = molecular target: Cellular tumor antigen p53 (Homo sapiens) (UniProt P04637); assay: TOX21_p53_BLA_p4_ratio: Tox21 HCT-116 p53 Agonism Beta-lactamase Assay, Ratio, Phase 4 (AID 2283601)
Outline: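 HCT116 cells carrying an inducible beta-lactamase reporter were plated at 4000 cells/well, rested 5 h, then exposed to compounds in DMSO (217-fold dilution) for 16 h at 37C. CCF4-AM substrate was loaded 2 h at room temperature; 460/530 nm emission ratio scored gain-of-signal versus DMSO.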

Measured: outcome

Chain of Cellular tumor antigen p53 (Homo sapiens) (P04637 whole entry, looked up): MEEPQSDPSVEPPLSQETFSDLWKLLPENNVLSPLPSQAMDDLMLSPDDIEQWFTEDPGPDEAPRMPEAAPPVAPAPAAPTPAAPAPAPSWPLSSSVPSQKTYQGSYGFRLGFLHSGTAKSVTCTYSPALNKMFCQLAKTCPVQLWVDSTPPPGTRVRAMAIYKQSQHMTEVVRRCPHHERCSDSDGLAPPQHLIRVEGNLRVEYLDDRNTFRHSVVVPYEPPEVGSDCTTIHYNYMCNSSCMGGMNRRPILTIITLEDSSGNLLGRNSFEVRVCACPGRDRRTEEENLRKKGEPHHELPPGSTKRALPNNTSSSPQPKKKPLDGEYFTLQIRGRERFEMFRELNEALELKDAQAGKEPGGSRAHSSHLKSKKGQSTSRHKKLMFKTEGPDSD

CN1CCN(c2c(F)cc3c(=O)c(C(=O)O)cn4c3c2OCN4C)CC1
inactive: [1] | [2] | [3] | [4]

CC1(C)O[C@@H]2C[C@H]3[C@@H]4CCC5=CC(=O)CC[C@]5(C)[C@@]4(F)[C@@H](O)C[C@]3(C)[C@]2(C(=O)CCl)O1
inactive: [1] | [5] | [6] | [7]

NCCCC(=O)O
inactive: [1] | [2]

COC(C)OC
inactive: [1] | [5] | [6] | [7]

O=c1c(O)c(O)c1=O
not listed: [5]
inactive: all other assays above

O=C1CCCC(=O)C1
inactive: [1] | [2]

Cc1ccc(O)c(N)c1
not listed: [5]
inactive: all other assays above

NC(=O)Nc1nc2ccccc2[nH]1
not listed: [5]
inactive: all other assays above

C[C@]12CC[C@@H]3c4ccc(O)cc4CC[C@H]3[C@@H]1CC[C@@H]2OP(=O)(O)O
inactive: [1] | [2] | [3]

CCN(CC)CCC(=O)N1c2ccccc2Sc2ccc(C(F)(F)F)cc21
inactive: [1] | [2] | [3] | [4]

CNC(=O)c1ccccc1
inactive: [1] | [5] | [7]

CCOCCC(=O)OCC
inactive: [1] | [5] | [7]

COc1ccc(-c2cc(=O)c3c(O)cc(O[C@@H]4O[C@H](CO[C@@H]5O[C@@H](C)[C@H](O)[C@@H](O)[C@H]5O)[C@@H](O)[C@H](O)[C@H]4O)cc3o2)cc1O
inactive: [1] | [5] | [6] | [7]

CNC[C@@H]1CC[C@@H](N)[C@@H](O[C@H]2[C@H](O)[C@@H](O[C@H]3OC[C@](C)(O)[C@H](NC)[C@H]3O)[C@H](N)C[C@@H]2N)O1
inactive: [1] | [2] | [3]

CC(C)C(=O)O
not listed: [5] | [7]
inactive: all other assays above

COCc1ccc(COC)cc1
inactive: [1] | [5] | [7]

CCC(C)(CN(C)C)OC(=O)c1ccccc1 (stereo not given)
inactive: [1] | [2] | [3] | [4]

CCC(=O)Nc1ccc(O)cc1
inactive: [1] | [5] | [7]

CN1CCN(C2=Nc3ccccc3Sc3ccc(Cl)cc32)CC1
inactive: [1] | [2]

C[N+]1(C)[C@@H]2CC(OC(=O)[C@H](CO)c3ccccc3)C[C@H]1[C@@H]1O[C@@H]12 (stereo not given in full)
not listed: [5]
inactive: all other assays above

C=CC(C)CCC=C(C)C (stereo not given)
inactive: [1] | [5] | [6] | [7]

CCCCOC(=O)CC#N
inactive: [1] | [5] | [6] | [7]

Oc1ccc(C2CNCCc3c2cc(O)c(O)c3Cl)cc1 (stereo not given)
inactive: [1] | [2] | [3] | [4]

CC(=O)N[C@@H](Cc1ccc(O)cc1)C(=O)O
not listed: [5] | [7]
inactive: all other assays above

ClC(Cl)Cl
not listed: [5]
inactive: all other assays above

C=N[C@@H](C(=O)N[C@@H]1C(=O)N2[C@@H]1SC(C)(C)[C@@H]2C(=O)O)c1ccccc1
not listed: [5]
inactive: all other assays above

COc1ccc(C2(C#N)CCC(C(=O)O)CC2)cc1OC1CCCC1 (stereo not given)
not listed: [5] | [7]
inactive: all other assays above

O=C(C(=O)c1ccco1)c1ccco1
not listed: [5] | [7]
inactive: all other assays above

O=S1OCCO1
inactive: [1] | [2]

CC(C(=O)O)c1ccc(C(=O)c2cccs2)cc1 (stereo not given)
inactive: [1] | [2] | [3]

O=C1NC(=O)c2cc([N+](=O)[O-])ccc21
not listed: [5]
inactive: all other assays above

Cc1ccnc2ccccc12
inactive: [1] | [2]

O=C1CC[C@@H](C(=O)N[C@H]2C[C@@H]2c2ccccc2)N1
inactive: [1] | [5] | [6] | [7]

Cc1ncsc1CCO
not listed: [5] | [7]
inactive: all other assays above

C[Se]CCC(N)C(=O)O (stereo not given)
inactive: [1] | [2] | [3]

OC[C@H]1O[C@@H](OCCc2ccc(O)cc2)[C@H](O)[C@@H](O)[C@@H]1O
inactive: [1] | [5] | [6] | [7]

Cc1cc(O)ccc1N
not listed: [5] | [7]
inactive: all other assays above

N#CSc1ccc(N)c([N+](=O)[O-])c1
inactive: [1] | [2] | [3] | [4]

C[n+]1ccn(Cc2ccccc2)c1
not listed: [5] | [6]
inactive: all other assays above

COc1ccc(/C=C/C(=O)O)cc1
not listed: [5]
inactive: all other assays above

CNC(=O)NC
not listed: [5] | [6]
inactive: all other assays above
